Assay results as given in PubChem BioAssay AID1159580 (chemical genetic matrix, 2015).
In all, about 5,500 compounds went through this assay and about 2,000 (36%) were called active. About 18% were inconclusive and are not listed. Cut-off read from the data, not from the text of the source: active = normalized growth mostly below about 0.91 (no sharp cut-off); inconclusive = no clear call, values can overlap the other calls; inactive = mostly above about 0.92. The list shows a part of the results.

Assay: chemical genetic growth profiling, strain panel (AID 1159580);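 note: tested at 20 µM; growth read once vehicle control cultures reached saturation at 30 °C; 1 = growth at the plate median or of vehicle wells; lower values mean less growth of the strain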
Details: S. cerevisiae deletion strains, growth OD
[1] = locus YAL013W, strain DEP1, active compounds read low
[2] = locus YAL040C, strain CLN3, active compounds read low
[3] = locus YCL061C, strain MRC1 (second series), active compounds read low
[4] = locus YDR363W, strain ESC2, active compounds read low
[5] = locus YER002W, strain NOP16, active compounds read low
[6] = locus YNL153C, strain GIM3, active compounds read low
[7] = locus YNL175C, strain NOP13, active compounds read low
[8] = locus YNL197C, strain WHI3, active compounds read low
[9] = locus YNL224C, strain SQS1, active compounds read low
[10] = locus YOR083W, strain WHI5 (second series), active compounds read low
[11] = locus YPL241C, strain CIN2, active compounds read low
[12] = locus YAR019C, strain CDC15, active compounds read low
[13] = locus YBL105C, strain PKC1, active compounds read low
[14] = locus YBR135W, strain CKS1, active compounds read low
[15] = locus YBR136W, strain MEC1, active compounds read low
[16] = locus YBR160W, strain CDC28, active compounds read low
[17] = locus YDL017W, strain CDC7, active compounds read low
[18] = locus YDL028C, strain MPS1, active compounds read low
[19] = locus YDL101C, strain DUN1, active compounds read low
[20] = locus YDL108W, strain KIN28, active compounds read low
[21] = locus YDL132W, strain cdc53, active compounds read low
[22] = locus YDL214C, strain PRR2, active compounds read low
[23] = locus YDR052C, strain DBF4, active compounds read low
[24] = locus YDR054C, strain cdc34, active compounds read low
[25] = locus YDR226W, strain ADK1, active compounds read low
[26] = locus YDR477W, strain SNF1, active compounds read low
[27] = locus YER123W, strain YCK3, active compounds read low
[28] = locus YER133W, strain GLC7, active compounds read low
[29] = locus YFL009W, strain cdc4, active compounds read low
[30] = locus YFL029C, strain CAK1, active compounds read low
[31] = locus YFR003C, strain YPI1, active compounds read low
[32] = locus YFR019W, strain FAB1, active compounds read low
[33] = locus YFR028C, strain CDC14, active compounds read low
[34] = locus YGR040W, strain KSS1, active compounds read low
[35] = locus YGR052W, strain FMP48, active compounds read low
[36] = locus YGR092W, strain DBF2, active compounds read low
[37] = locus YHR030C, strain SLT2, active compounds read low
[38] = locus YHR079C, strain IRE1, active compounds read low
[39] = locus YHR082C, strain KSP1, active compounds read low
[40] = locus YHR205W, strain SCH9, active compounds read low
[41] = locus YIL147C, strain SLN1, active compounds read low
[42] = locus YJL095W, strain BCK1, active compounds read low
[43] = locus YJL128C, strain PBS2, active compounds read low
[44] = locus YJL157C, strain FAR1, active compounds read low
[45] = locus YJR016C, strain ILV3, active compounds read low
[46] = locus YJR066W, strain TOR1 (second series), active compounds read low
[47] = locus YJR066W, strain TOR1, active compounds read low
[48] = locus YKL048C, strain ELM1, active compounds read low
[49] = locus YKL067W, strain YNK1, active compounds read low
[50] = locus YKL101W, strain HSL1, active compounds read low
[51] = locus YKL193C, strain SDS22, active compounds read low
[52] = locus YKL203C, strain TOR2, active compounds read low
[53] = locus YLR113W, strain HOG1, active compounds read low
[54] = locus YLR133W, strain CKI1, active compounds read low
[55] = locus YLR403W, strain SFP1, active compounds read low
[56] = locus YML070W, strain DAK1, active compounds read low
[57] = locus YMR001C, strain CDC5, active compounds read low
[58] = locus YMR205C, strain PFK2 (second series), active compounds read low
[59] = locus YMR277W, strain FCP1, active compounds read low
[60] = locus YNL006W, strain LST8, active compounds read low
[61] = locus YNL020C, strain ARK1, active compounds read low
[62] = locus YNL161W, strain CBK1, active compounds read low
[63] = locus YNL183C, strain NPR1, active compounds read low
[64] = locus YNL207W, strain RIO2, active compounds read low
[65] = locus YNL222W, strain SSU72, active compounds read low
[66] = locus YNL307C, strain MCK1 (second series), active compounds read low
[67] = locus YOL078W, strain AVO1, active compounds read low
[68] = locus YOL136C, strain PFK27, active compounds read low
[69] = locus YOR061W, strain CKA2, active compounds read low
[70] = locus YOR119C, strain RIO1, active compounds read low
[71] = locus YOR231W, strain MKK1, active compounds read low
[72] = locus YOR329C, strain SCD5, active compounds read low
[73] = locus YPL031C, strain PHO85, active compounds read low
[74] = locus YPL153C, strain RAD53, active compounds read low
[75] = locus YPL204W, strain HRR25, active compounds read low
[76] = locus YPL209C, strain IPL1, active compounds read low
[77] = locus YPL256C, strain CLN2, active compounds read low
[78] = locus YPR025C, strain CCL1, active compounds read low
[79] = locus YPR106W, strain ISR1, active compounds read low
[80] = locus YPR111W, strain DBF20, active compounds read low
[81] = strain NNK1, active compounds read low
[82] = strain TSCII, active compounds read low

Measured: normalized growth

CN=C(N)NCCC[C@H](N)C(=O)O
inactive: [1] 1.02 | [2] 0.993 | [3] 1.03 | [4] 1.04 | [5] 0.992 | locus YMR263W, strain SAP30, active compounds read low 0.99 | [6] 1.02 | [7] 1.01 | [8] 1.01 | [9] 1.01 | [10] 1.01 | [11] 1

COc1cccc2c1[C@@H]1CN(CCCCn3c(=O)[nH]c4c(sc5ncc(-c6ccccc6)nc54)c3=O)C[C@@H]1CO2
inactive: [1] 0.921 | [2] 0.969 | [3] 0.962 | locus YDR150W, strain NUM1, active compounds read low 1.01 | [4] 0.963 | [5] 1.01 | locus YNL128W, strain TEP1, active compounds read low 1.02 | [6] 0.929 | [7] 1.03 | [8] 1 | [9] 1 | [10] 0.93 | [11] 0.984
active: locus YPL055C, strain LGE1, active compounds read low 0.781

Cc1nc(C(F)(F)F)ccc1-c1nnc(SC(=O)c2ccc(Cl)cc2)o1
active: [12] 0.875 | [13] 0.883 | [14] 0.884 | [15] 0.888 | [16] 0.878 | [17] 0.882 | [18] 0.884 | [19] 0.866 | [20] 0.882 | [21] 0.877 | [22] 0.648 | [23] 0.886 | [24] 0.857 | [25] 0.867 | [27] 0.49 | [29] 0.868 | [30] 0.872 | [31] 0.879 | [33] 0.881 | [37] 0.358 | [38] 0.442 | [39] 0.617 | [40] 0.348 | [41] 0.885 | [43] 0.747 | [45] 0.87 | [46] 0.393 | [48] 0.785 | [49] 0.641 | [50] 0.639 | [51] 0.874 | [53] 0.229 | [54] 0.684 | [56] 0.604 | [57] 0.875 | [58] 0.682 | [59] 0.876 | [60] 0.888 | [61] 0.655 | [62] 0.865 | [63] 0.566 | [64] 0.874 | [65] 0.877 | [66] 0.589 | [67] 0.874 | [68] 0.604 | [69] 0.644 | [71] 0.454 | [72] 0.877 | [76] 0.877 | [77] 0.334 | [78] 0.877 | [79] 0.833 | [80] 0.803 | [81] 0.786 | [82] 0.865
inactive: [26] 0.82 | [28] 0.792 | [32] 0.81 | [34] 0.831 | [35] 0.638 | [36] 0.568 | [42] 0.532 | [44] 0.764 | [47] 0.631 | [52] 0.862 | [55] 0.818 | [70] 0.909 | [73] 0.81 | [74] 0.837 | [75] 0.782

Cc1nc(C(F)(F)F)ccc1C(=O)Sc1nnc(-c2ccc(C(F)(F)F)nc2C)o1
inactive: [12] 0.946 | [13] 0.95 | [14] 0.954 | [15] 0.955 | [16] 0.952 | [17] 0.951 | [18] 0.955 | [19] 0.961 | [20] 0.952 | [21] 0.956 | [22] 0.901 | [23] 0.949 | [24] 0.939 | [25] 0.946 | [26] 0.943 | [27] 0.858 | [28] 0.936 | [29] 0.946 | [30] 0.947 | [31] 0.952 | [32] 0.976 | [33] 0.959 | [34] 0.956 | [35] 0.929 | [36] 0.864 | [38] 0.737 | [39] 0.962 | [40] 0.732 | [41] 0.952 | [42] 0.861 | [43] 0.902 | [44] 0.945 | [45] 0.952 | [46] 0.716 | [47] 0.935 | [48] 0.937 | [49] 0.893 | [50] 0.886 | [51] 0.949 | [52] 0.989 | [54] 0.924 | [55] 0.945 | [56] 0.89 | [57] 0.953 | [58] 0.918 | [59] 0.951 | [60] 0.959 | [61] 0.889 | [62] 0.936 | [63] 0.905 | [64] 0.942 | [65] 0.954 | [66] 0.868 | [67] 0.949 | [68] 0.876 | [69] 0.887 | [70] 1.02 | [71] 0.802 | [72] 0.953 | [73] 0.94 | [74] 0.963 | [75] 0.934 | [76] 0.95 | [78] 0.949 | [79] 0.951 | [80] 0.919 | [81] 0.928 | [82] 0.943
active: [37] 0.617 | [53] 0.515 | [77] 0.605
